Assay results as given in PubChem BioAssay (NCATS).
Inconclusive results are not listed. Activity calls are given as the source filed them. Unless noted, calls come from the whole dose curve; as a rule, active = well fitted curve in the direction sought with a large enough effect; inconclusive = small, poorly fitted or top-dose-only effect, or another doubt; inactive = no such curve, though single readings can be large; an effect the other way counts as inactive or inconclusive.

Legend:
[1] = biological target: Atrial natriuretic peptide receptor 2 (Homo sapiens) (UniProt P20594); test: Natriuretic polypeptide receptor (hNpr2) antagonism - Pilot subtype selectivity assay (AID 1347050; calls by dose curve)
How it was run: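 cGMP-sensor HEK293/hNpr2 cells; 2% GloSensor reagent 2 h RT; compounds 30 min; baseline luminescence read; 1 nM hNppC agonist 20 min RT; final luminescence read by CCD camera. Antagonism = reduced post-agonist signal.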

[2] = biological target: T1, Tyrosine-protein phosphatase non-receptor type substrate 1 (Homo sapiens) + Leukocyte surface antigen CD47 (Homo sapiens) (UniProt P78324+Q08722); test: CD47-SIRPalpha protein protein interaction - LANCE assay qHTS validation (AID 1347057; active = well fitted curve in the direction sought with a large enough effect in the signal ratio, with a control signal flat, not every such curve was filed as active; the % refers to the signal ratio; note: series mostly up to about 38 µM)
How it was run: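 First, His-tagged CD47 and Eu-labelled anti-His antibody met the compound for 30 min; next, site-specifically biotinylated SIRPalpha was added for 30 min; finally streptavidin-APC was added before reading the TR-FRET ratio.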

[3] = biological target: T1, Tyrosine-protein phosphatase non-receptor type substrate 1 (Homo sapiens) + Leukocyte surface antigen CD47 (Homo sapiens); test: CD47-SIRPalpha protein protein interaction - Alpha assay qHTS validation (AID 1347059);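 note: bead proximity luminescence from CD47 binding SIRPalpha after compound preincubation with SIRPalpha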
How it was run: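 Soluble extracellular domains: Avi-tag biotinylated SIRPalpha (25 nM) preincubated 30 min RT with compound, then 6His-CD47 (12.5 nM) 30 min; Ni-NTA acceptor and streptavidin donor beads (10 ug/mL) 30 min, AlphaScreen read. PBS pH 7.4, 0.05% IGEPAL.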

[4] = biological target: Parathyroid hormone/parathyroid hormone-related peptide receptor (Homo sapiens) (UniProt Q03431); test: qHTS for PTHR1 Agonists: Optimization Screen against the NCGC LOPAC library (AID 1347079);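 note: GloSensor cAMP luminescence in HEK-293 GP2 cells expressing human PTHR1 with IBMX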
How it was run: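 Agonist readout: GloSensor cAMP luminescence, read after 15 min at room temperature. HEK-293-derived GP2 line carries PTHR1; compounds tested as a titration for 1 hr at 37C in presence of IBMX. M-PTH (1-15) served as control.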

[5] = qHTS of pediatric cancer cell lines to identify multiple opportunities for drug repurposing: Primary screen for A673 cells (AID 1347092); note: nearly all actives have a fitted effect of over 45% in size; note: potency is the fitted concentration of half-maximal effect
How it was run: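 A673 cells (500-1,000 cells/well in growth media) were pre-incubated 5 h at 37 degrees C, then exposed to compounds for 48 h. Viability was read as CellTiter-Glo luminescence; concentration-response curves came directly from the primary screen.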

[6] = biological target: T1, Tyrosine-protein phosphatase non-receptor type substrate 1 (Homo sapiens) + Leukocyte surface antigen CD47 (Homo sapiens); test: CD47-SIRPalpha protein protein interaction - HTRF assay qHTS validation (AID 1347058; active = well fitted curve in the direction sought with a large enough effect in the signal ratio, not every such curve was filed as active; the % refers to the signal ratio; note: series mostly up to about 38 µM)
How it was run: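 TR-FRET read (Ch1/Ch2 ratio) of soluble extracellular CD47 and Avi-biotinylated SIRPalpha domains in PBS pH 7.4 with 0.05% IGEPAL; 7-point compound titration. Sequential 30 min room-temperature steps; non-biotinylated SIRPalpha as control inhibitor.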

[7] = qHTS of pediatric cancer cell lines to identify multiple opportunities for drug repurposing: Primary screen for TC32 cells (AID 1347089); note: nearly all actives have a fitted effect of over 60% in size; note: potency is the fitted concentration of half-maximal effect
How it was run: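 Luminescent CellTiter-Glo read-out of metabolically active TC32 cells after 48 h compound exposure. Primary: MIPE 11-point, 0.78 nM–46 µM; NPC 8-point, 0.59 nM–46 µM. Confirmatory: 11-point dilutions.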

[8] = qHTS of pediatric cancer cell lines to identify multiple opportunities for drug repurposing: Primary screen for DAOY cells (AID 1347090); note: series mostly up to about 46 µM; nearly all actives have a fitted effect of over 55% in size
How it was run: (§1)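 Eight- or eleven-point concentration series, 48 h treatment at 37 degrees C in growth media; readout CellTiter-Glo luminescence. Potency and efficacy were taken from the concentration-response curves.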

[9] = qHTS of pediatric cancer cell lines to identify multiple opportunities for drug repurposing: Primary screen for SJ-GBM2 cells (AID 1347091)
How it was run: as §1

[10] = NS1 protein of Zika virus - qHTS assay to identify small molecule inhibitors in human HEK 293 cells (AID 1347053); note: series mostly up to about 46 µM; nearly all actives have a fitted effect of over 55% in size
How it was run: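 HEK 293 cells, seeded 20 h at 37 C, were pretreated with compound 1 h, then infected with ZIKV MR766 (MOI = 0.5) for 24 h. NS1 was read by TR-FRET with two anti-NS1 antibodies, normalized to uninfected and infected wells.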

Measured: Potency

T1 sequence (P78324 whole entry, looked up): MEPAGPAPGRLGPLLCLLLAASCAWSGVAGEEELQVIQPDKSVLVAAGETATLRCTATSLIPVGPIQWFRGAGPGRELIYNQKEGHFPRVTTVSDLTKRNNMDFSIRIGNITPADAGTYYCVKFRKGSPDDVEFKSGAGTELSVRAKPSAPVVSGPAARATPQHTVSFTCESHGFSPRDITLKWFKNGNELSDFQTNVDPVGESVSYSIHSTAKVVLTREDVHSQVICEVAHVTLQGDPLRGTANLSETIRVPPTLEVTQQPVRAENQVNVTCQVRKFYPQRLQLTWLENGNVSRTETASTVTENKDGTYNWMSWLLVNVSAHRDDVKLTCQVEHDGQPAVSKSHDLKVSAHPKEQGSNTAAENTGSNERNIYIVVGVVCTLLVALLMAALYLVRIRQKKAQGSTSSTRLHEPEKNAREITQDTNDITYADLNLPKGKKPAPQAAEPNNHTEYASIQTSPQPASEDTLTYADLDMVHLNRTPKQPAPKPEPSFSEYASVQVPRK
T1 sequence (Q08722 whole entry, looked up): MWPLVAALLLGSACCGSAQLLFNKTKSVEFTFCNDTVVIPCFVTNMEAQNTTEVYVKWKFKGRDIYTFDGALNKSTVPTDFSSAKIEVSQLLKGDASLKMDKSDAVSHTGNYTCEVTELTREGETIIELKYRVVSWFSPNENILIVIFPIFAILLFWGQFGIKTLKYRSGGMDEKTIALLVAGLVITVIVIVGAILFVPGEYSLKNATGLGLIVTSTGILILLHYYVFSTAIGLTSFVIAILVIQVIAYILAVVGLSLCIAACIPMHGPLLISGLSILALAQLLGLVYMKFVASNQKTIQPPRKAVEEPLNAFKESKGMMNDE
Chain of Parathyroid hormone/parathyroid hormone-related peptide receptor (Homo sapiens) (Q03431 whole entry, looked up): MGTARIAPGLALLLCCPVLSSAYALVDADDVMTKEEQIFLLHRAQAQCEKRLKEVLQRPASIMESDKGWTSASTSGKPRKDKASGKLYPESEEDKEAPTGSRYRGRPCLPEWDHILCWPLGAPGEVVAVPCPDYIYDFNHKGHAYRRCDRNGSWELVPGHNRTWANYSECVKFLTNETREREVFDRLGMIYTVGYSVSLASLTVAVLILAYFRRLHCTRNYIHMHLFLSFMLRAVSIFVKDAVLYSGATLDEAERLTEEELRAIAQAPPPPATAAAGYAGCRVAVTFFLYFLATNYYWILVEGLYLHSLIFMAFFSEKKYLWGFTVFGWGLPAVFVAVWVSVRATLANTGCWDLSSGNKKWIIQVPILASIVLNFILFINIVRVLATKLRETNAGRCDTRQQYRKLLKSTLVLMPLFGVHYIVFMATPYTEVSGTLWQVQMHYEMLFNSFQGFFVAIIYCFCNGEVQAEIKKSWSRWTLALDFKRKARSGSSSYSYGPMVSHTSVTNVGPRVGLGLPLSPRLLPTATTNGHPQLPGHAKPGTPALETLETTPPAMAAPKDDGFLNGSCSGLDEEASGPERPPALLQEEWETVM
Chain of Atrial natriuretic peptide receptor 2 (Homo sapiens) (P20594 whole entry, looked up): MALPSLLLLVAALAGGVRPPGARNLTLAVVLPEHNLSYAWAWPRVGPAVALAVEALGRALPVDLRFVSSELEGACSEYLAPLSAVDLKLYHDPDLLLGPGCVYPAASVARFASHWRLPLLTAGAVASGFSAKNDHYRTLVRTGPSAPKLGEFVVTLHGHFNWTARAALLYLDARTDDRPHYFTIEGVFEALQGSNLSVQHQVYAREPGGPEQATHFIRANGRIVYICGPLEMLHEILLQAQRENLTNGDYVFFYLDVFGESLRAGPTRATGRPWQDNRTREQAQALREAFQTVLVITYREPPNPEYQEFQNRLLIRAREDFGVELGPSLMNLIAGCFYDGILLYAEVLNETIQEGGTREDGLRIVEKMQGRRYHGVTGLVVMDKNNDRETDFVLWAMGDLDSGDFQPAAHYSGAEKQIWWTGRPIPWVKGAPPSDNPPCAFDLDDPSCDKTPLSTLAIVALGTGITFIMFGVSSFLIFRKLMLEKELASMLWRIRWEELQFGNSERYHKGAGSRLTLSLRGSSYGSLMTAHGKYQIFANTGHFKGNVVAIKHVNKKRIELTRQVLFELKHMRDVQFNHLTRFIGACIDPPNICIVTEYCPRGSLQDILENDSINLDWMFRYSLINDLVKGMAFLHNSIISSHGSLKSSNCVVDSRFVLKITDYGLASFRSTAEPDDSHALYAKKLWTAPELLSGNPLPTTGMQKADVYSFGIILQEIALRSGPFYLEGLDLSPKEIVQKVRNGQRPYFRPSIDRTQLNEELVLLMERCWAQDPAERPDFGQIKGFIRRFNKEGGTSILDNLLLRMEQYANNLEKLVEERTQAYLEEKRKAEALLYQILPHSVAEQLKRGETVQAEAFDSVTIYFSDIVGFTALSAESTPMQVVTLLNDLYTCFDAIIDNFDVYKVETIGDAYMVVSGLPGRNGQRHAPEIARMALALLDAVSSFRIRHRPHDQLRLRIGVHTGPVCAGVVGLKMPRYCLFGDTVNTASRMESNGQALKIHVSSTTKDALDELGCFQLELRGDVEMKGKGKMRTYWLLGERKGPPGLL

CC(C)COCC(CN(Cc1ccccc1)c1ccccc1)N1CCCC1 (configuration not stated)
active: [5] 26.6 µM
inactive: [1] | [2] | [3] | [4]

NC(=O)c1ncn([C@@H]2O[C@H](CO)[C@@H](O)[C@H]2O)c1O
inactive: [1] | [2] | [6] | [3] | [4] | [7] | [8] | [9] | [5]

NS(=O)(=O)c1cc2c(cc1Cl)NC(C1CC3C=CC1C3)NS2(=O)=O (configuration not stated)
inactive: [1] | [2] | [3] | [4] | [7] | [8] | [9] | [5]

Cc1scc2c1N(C(=O)CN1CCN(C)CC1)c1ccccc1NC2=O
inactive: [1] | [2] | [3] | [4] | [7] | [8] | [9] | [5]

CC(C)NNC(=O)c1ccncc1
inactive: [1] | [2] | [6] | [3] | [4] | [7] | [8] | [9] | [5]

NC(=Nc1ccccc1)Nc1ccccc1
inactive: [10] | [7] | [8] | [9] | [5]

Nc1ncn([C@@H]2O[C@H](CO)[C@@H](O)[C@H]2O)c(=O)n1
active: [7] 11.8 µM | [5] 6.68 µM
inactive: [1] | [2] | [6] | [3] | [4]

COc1ccc(CCN(C)CCCC(C#N)(c2cc(OC)c(OC)c(OC)c2)C(C)C)cc1OC (configuration not stated)
inactive: [1] | [2] | [6] | [3] | [4] | [7] | [8] | [9] | [5]

COC(=O)C1=C(C)NC(C)=C(C(=O)OC(C)(C)CN(C)CCC(c2ccccc2)c2ccccc2)C1c1cccc([N+](=O)[O-])c1 (configuration not stated)
inactive: [1] | [2] | [6] | [3] | [4] | [9]

CN(C)CC[C@@H](c1ccc(Br)cc1)c1ccccn1
inactive: [1] | [4] | [7] | [8] | [9] | [5]

OC(CCN1CCCCC1)(c1ccccc1)C1CCCCC1 (configuration not stated)
inactive: [10] | [4] | [7] | [8] | [5]
